# Screening data (PubChem)
# PLCb3 inh = PLC-beta3 (human) inhibition, primary screen; Q01970; Purified PLC-beta3, fluorogenic substrate, fluorescence; inhibition, % at 12.2 µM; 370,000 compounds, 0.18% hits; AID 720704; in the data active = inhibition above about 11%;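 also: 0% = median of compound wells on plate and 100% = full blocker control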
# HGIII-sPLA2 inh = Inhibits HGIII-sPLA2 liposome hydrolysis, primary screen | Q9NZ20 | QFRET BODIPY PC-A2 liposome hydrolysis, fluorescence | inhibition, % at 12.2 µM | 370,000 compounds, 0.56% hits;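 active = inhibition above mean plus 3 SD of compounds lying within the high and low control bounds, cut at about 19% in these data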;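 also: 0% = median of test compound wells and 100% = no enzyme DMSO wells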
# KLK7 zymogen act = activates the human kallikrein-7 zymogen. P49862. purified proKLK7, EDANS-DABCYL substrate fluorescence; 100% is mature enzyme control, 0% vehicle. activation, % at 7 µM. 370,000 compounds, 0.9% hits. AID 652039;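 active = activation above the mean of all tested compounds plus 3 SD, computed per campaign excluding outliers beyond control limits, cut at about 13% in these data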
# Target sequence (P49862 whole entry, looked up): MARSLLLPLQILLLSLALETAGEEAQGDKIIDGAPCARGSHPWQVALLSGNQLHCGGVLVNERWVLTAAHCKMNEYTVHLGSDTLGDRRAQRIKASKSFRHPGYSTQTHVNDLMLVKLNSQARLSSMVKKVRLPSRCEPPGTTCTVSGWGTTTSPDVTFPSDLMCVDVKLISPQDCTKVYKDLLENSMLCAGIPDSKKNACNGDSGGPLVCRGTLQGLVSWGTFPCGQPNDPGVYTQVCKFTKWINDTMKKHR
# PLCg1 inh = PLC-gamma1 (human) inhibition, primary screen. P19174. purified PLC-gamma1, fluorogenic substrate, fluorescence. inhibition, % at 12.2 µM. 370,000 compounds, 0.84% hits
# ADAM10 inh = ADAM10 inhibition, QFRET primary screen; O14672; recombinant ADAM10, EDANS/DABCYL FRET peptide cleavage, 3 h; inhibition, % at 7 µM; 370,000 compounds, 0.62% hits;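 active = inhibition above a per-campaign cutoff equal to the mean of compounds falling between control-based bounds plus 3 SD, cut at about 20% in these data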;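 also: 0% = DMSO wells while the 100% control is not disclosed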
# ADAM17 inh = inhibitors of human ADAM17 | inhibition, % at 6.95 µM | recombinant ADAM17, EDANS/DABCYL FRET peptide cleavage | P78536 | 370,000 compounds, 0.83% hits;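 active = inhibition above the mean of compounds lying between control limits plus 3 SD, set per campaign, cut at about 8.5% in these data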;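 also: 0% = DMSO-only wells as the low control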
# PLCgamma1 ctr = inhibits human PLC-gamma1 in PLC-beta3 counter-screen. shares compounds with PLCg1 inh. purified PLC-gamma1, fluorogenic substrate, fluorescence. 3,300 compounds, 3.1% hits. inhibition, % at 12.3 µM
# PLCb3 confirm = confirmation of human PLC-beta3 inhibitors; shares compounds with PLCg1 inh; purified PLC-beta3, fluorogenic substrate fluorescence; inhibition, % at 12.3 µM; 3,300 compounds, 1% hits; AID 743261; in the data active = inhibition above about 11%
# An asterisk follows results filed as active; nt = no result shown. Sampled rows, rich in hits. Any-hit rate of the full collection: about 3.4%. Rule as the data show it, unless noted: active = inhibition above about 9.5%; inactive = the rest.
SMILES,PLCb3 inh,HGIII-sPLA2 inh,KLK7 zymogen act,PLCg1 inh,ADAM10 inh,ADAM17 inh,PLCgamma1 ctr,PLCb3 confirm
Cc1cccc(OCCNc2cc(N3CCN(C)CC3)ccc2[N+](=O)[O-])c1,-1.0,-6.5,-0.2,3.9,0.8,-5.7,nt,nt
c1ccc(CCn2c(SCc3ccccc3)nnc2-c2ccncc2)cc1,1.6,11.0,-0.7,9.9*,0.2,3.8,-5.5,-4.3
COC(=O)CC(C(=O)Nc1cc(C(=O)OC)cc(C(=O)OC)c1)N1CCN(C)CC1 (configuration not stated),11.3*,8.5,-0.1,14.3*,-2.3,4.7,-3.8,0.3
COC(=O)[C@]12C[C@H](CC(=O)N3CCN(C(=O)C4CC4)CC3)C(=O)N(CCc3ccc(OC)c(OC)c3)C1=C[C@H](C(C)C)O[C@@H]2C1CC1,2.1,-2.0,0.1,-2.5,-1.6,-3.4,nt,nt
Nc1ccc(N2CCCCC2)c2nonc12,-8.8,4.2,0.3,33.8*,-3.2,6.3,-7.6,-9.5
CS(=O)(=O)N(CC(=O)Nc1ccccc1C(=O)N1CCCC1)c1ccc2c(c1)OCO2,2.6,8.2,0.1,9.6*,4.3,8.0,7.5,0.1
COC(=O)[C@@]12CCCCC=C1N(CCc1ccc(Cl)cc1)C(=O)[C@H]2CC(=O)NCc1cccc(C(F)(F)F)c1,-2.2,-10.9,0.3,0.4,8.8,4.3,nt,nt
CC(C)(C)NC(=O)NC(=O)COC(=O)c1c(F)cccc1Cl,-3.0,-1.4,0.3,1.2,3.0,-2.0,nt,nt
Cc1cc(N2CCN(C(=O)Oc3ccc(-c4ccccc4)cc3)CC2)c2ccccc2n1,-3.2,-2.0,-0.6,-1.8,-5.0,-3.0,nt,nt
COc1cccc(NC(=S)NC(C)c2ccc(OC)c(OC)c2)c1 (configuration not stated),1.0,3.4,0.3,-0.8,-2.0,-2.8,nt,nt
COC(=O)[C@]12C[C@H](CC(=O)NCCC(C)C)C(=O)N(Cc3cccc4ccccc34)C1=C[C@H](COCc1ccccc1)O[C@@H]2C,-1.6,-18.9,0.4,1.9,9.4,2.2,nt,nt
C=CCN1C(=O)[C@@H](CC(=O)NCCC(C)C)[C@]2(C(=O)OCC)CCCCC/C=C/12,0.0,0.9,0.7,-1.9,-4.0,-2.0,nt,nt
O=C(Cn1nc(-c2ccccc2)c2ccccc21)Oc1ccccc1,2.1,5.2,nt,13.4*,5.9,6.6,-4.3,-2.9
CCc1ccccc1NC(=O)CN(C)C(=O)COC(=O)c1cccnc1Cl,-1.0,-2.9,-0.5,10.5*,-7.8,7.0,-5.7,-0.2
Cc1ccccc1Cn1c(=O)c2c(nc3n2CCN3Cc2ccco2)n(C)c1=O,7.2,15.1,-0.1,10.6*,0.5,0.5,-2.6,0.5
O=C(Nc1cccc(Cl)c1)c1csc(COCCO)n1,3.2,10.4,-0.3,10.0*,1.8,5.3,-5.6,-104.5
CC(C)CCN1C(=O)COc2ccccc2C1c1nnnn1-c1ccc2c(c1)OCCO2 (configuration not stated),3.9,-6.4,-0.1,-2.2,-2.1,-6.1,nt,nt
Cc1ccc(C(=O)Cn2c(C(=O)OCCO)cc3ccccc32)cc1,-2.0,-21.5,-0.2,10.7*,10.4,4.8,-8.9,-6.2
COC(=O)C1C(c2ccccc2)C(C(=O)N2CCOCC2)C1c1ccccc1 (configuration not stated),15.3*,8.4,-0.5,-1.1,-12.6,1.1,-2.0,2.8
CCOC(=O)N1CC=C2C(C#N)=C(N)C(C#N)(C#N)[C@H](c3cccs3)C2C1 (some centres not stated),-29.6,-1.9,2.2,-20.6,-25.9,-12.4,nt,nt
COc1cccc2[nH]c3c(N4CCCC(C)C4)ncnc3c12 (configuration not stated),-212.6,4.4,5.2,-138.9,-252.4,-84.9,nt,nt
O=S1(=O)CC(N2CCSCC2)CN1Cc1cn(Cc2ccc(C(F)(F)F)cc2)nn1 (configuration not stated),6.5,12.2,0.4,13.0*,3.9,5.1,-3.2,1.1
C[C@H]1CCCN1c1cccc2c1S(=O)(=O)N(C1CC1)CCCO2,-5.7,-0.3,-0.1,-5.0,-9.4,-5.4,nt,nt
N/C(CSc1ncccc1C(F)(F)F)=N\O,-2.2,5.2,0.6,9.8*,-2.3,0.6,0.8,4.1
COc1ccc(C(=O)O/N=C(\N)Cc2ccc([N+](=O)[O-])cc2)c(OC)c1,-8.5,17.9,-0.4,10.3*,-5.7,-5.7,-50.9,-46.3
SMILES,PLCb3 inh,HGIII-sPLA2 inh,KLK7 zymogen act,PLCg1 inh,ADAM10 inh,ADAM17 inh,PLCgamma1 ctr,PLCb3 confirm
Cc1cccc(OCC(=O)OCC(=O)N2CCCc3ccccc32)c1C,-4.2,-0.2,0.4,11.1*,3.8,6.3,0.3,3.1
CN(C)C(CNC(=O)c1c(F)cccc1Cl)c1ccco1 (configuration not stated),-4.6,14.6,-0.8,11.4*,-12.0,3.9,-6.0,-1.7
CC(C)(C)NC(=O)NC(=O)COC(=O)Cc1c(Cl)cccc1Cl,-4.8,-11.8,0.2,9.8*,-4.3,3.0,-0.6,1.8
O=C(O)CC(NC(=O)C1CCCCC1)c1cc([N+](=O)[O-])ccc1Cl (configuration not stated),-7.9,3.6,0.5,2.1,0.1,-5.6,nt,nt
COc1ccc(/C=N/Nc2nnc(Cc3ccc(OC)c(OC)c3)c(=O)[nH]2)cc1,8.7,4.3,0.3,13.8*,5.2,5.4,-1.4,-4.1
COC(=O)C1CN(Cc2ccccc2)CCS(=O)(=O)N1Cc1ccc(C)cc1 (configuration not stated),1.4,-3.4,0.1,-1.1,-4.7,-3.4,nt,nt
Cc1cccc(NC2=C(Cl)C(=O)OC2OC(C)C)c1 (configuration not stated),6.6,6.3,0.3,10.4*,5.0,7.9,6.5,0.7
CC(C)[C@@H]1NC(=O)[C@H]2C[C@@]3(C)c4ccccc4N[C@H]3N2C1=O,-4.6,0.0,-0.3,-3.4,-16.3,-3.9,nt,nt
Nc1nc(Sc2ccc([N+](=O)[O-])cc2[N+](=O)[O-])n[nH]1,-0.6,1.4,0.7,9.5*,4.7,-0.5,3.5,2.5
Cc1cnn(-c2cc(N/N=C/c3cccc(F)c3)ncn2)c1,3.2,-0.8,0.4,6.6,-4.3,5.0,nt,nt
CCCCOCCCNC(=O)c1ccc(OCC)cc1,1.7,-3.6,0.1,10.1*,4.8,1.2,-4.2,-1.7
C=CCN(C(=O)CNC(=O)c1cccs1)C(C(=O)NC1CCCCC1)c1cccnc1 (configuration not stated),8.5,4.3,-0.8,9.7*,5.4,1.6,7.8,5.1
O=C(NCc1ccccc1)c1ccc(-c2ccc(F)c(F)c2)c2ccoc12,-1.6,-8.8,0.8,-1.5,6.2,3.0,nt,nt
